Data from ChEMBL document CHEMBL4513216, “Probing the Open Global Health Chemical Diversity Library for Multistage-Active Starting Points for Next-Generation Antimalarials” (ACS Infect Dis, 2020).
The whole screen tested about 68,000 compounds, of which about 2,700 (4%) showed an effect of 50% or more. What follows is part of a selection rich in strong results, with near analogues and random picks from the rest.

Test system: Plasmodium berghei
Experiment: Screen against P. berghei liver stage (PbLuc), transformed with Luciferase, at 2uM
Assay type: functional, HepG2
Conditions: tested at 2 uM

Row | SMILES | INHIBITION [%]
1 | CN(C)C(=O)c1cccc(CCNS(=O)(=O)c2ccccc2)c1 | 49.08
2 | Fc1ccc(Cc2cnc(C3CCCN3)cn2)cc1 (centres undefined) | -2.89
3 | Cn1cc(C2CCCN2Cc2csc(Cc3ccccc3)n2)cn1 (centres undefined) | 3.48
4 | CC(=O)N1CCC(c2nccnc2-c2ccc(C(=O)O)cc2)CC1 | 51.57
5 | Cc1ccc(OC2(C(=O)NC(C)Cc3ccsc3)CCNCC2)cc1 (centres undefined) | 26.35
6 | CSC(C)C(=O)NCc1ccnc(N2CCN(C)CC2)c1 (centres undefined) | 22.29
7 | COc1ccccc1CCN1CCCC(CN(C)Cc2ccc(C)o2)C1 (centres undefined) | -4.64
8 | OC[C@H]1CN(Cc2c(Cl)cncc2Cl)C[C@H]1CN1CCOCC1 | 14.13
9 | Cc1nn(C)c(N(C)C)c1CNC(C)COc1ccc(F)cc1F (centres undefined) | 25.03
10 | Cc1nnc(C2Cc3ccccc3CN2Cc2ncc(Cl)n2C)o1 (centres undefined) | 27.59
11 | CCc1ccc(O)c(C(=O)N2CCN(CC(=O)N(C)C)CC2)c1 | 55.26
12 | CCC(C)NC(=O)Nc1cccc(OCCCC#N)c1 (centres undefined) | 12.39
13 | Cc1cnn(CC2CN(Cc3nnc(C(C)C)o3)CCO2)c1 (centres undefined) | -11.91
14 | CC1CCN(C(=O)[C@H]2C[C@@H]3CCN(CC4CCOCC4)C[C@@H]3O2)CC1 | -21.33
15 | O=C(Cn1ccc(C(=O)O)n1)Nc1c(Cl)cccc1Cl | 25.07
16 | CN1CCC(N(C)CCC(=O)N2CCC(OCc3ccccc3)CC2)C1 (centres undefined) | -83.25
17 | CC(=O)N(Cc1noc(C)n1)C1CCN(Cc2ccccn2)C1 (centres undefined) | 6.31
18 | CCc1ncncc1C(=O)N1CCCN(Cc2ccc(C)cc2)CC1 | -8.84
19 | COc1ccccc1[C@@H]1CN(Cc2cnn(C)c2C)C[C@H]1C(=O)O | 0.12
20 | NC(=O)CCNC(=O)C1(N2CCCCC2)Cc2ccccc2C1 | 14.19
21 | Nc1nc2nc(C3CCCN(C(=O)c4cncs4)C3)ccc2s1 (centres undefined) | 52.82
22 | O=C(N[C@@H]1CN(Cc2ccco2)[C@@H]2CCCO[C@@H]21)c1cscn1 | -2.81

Row | SMILES | INHIBITION [%]
23 | COCCOCC(=O)NC1CCN(c2ccccn2)CC1 | -1.01
24 | CCS(=O)(=O)Nc1cnn(Cc2cccc(F)c2)c1 | 3.58
25 | COC(=O)c1cccc(C(=O)N2CCN(C(=O)N(C)C)CC2(C)C)c1 | 7.42
26 | Cc1ccc(Nc2nccc(C3CCN(CC(N)=O)C3)n2)nc1 (centres undefined) | 85.75
27 | O=S(=O)(NCc1ccc(S(=O)(=O)N2CCCC2)s1)c1ccc(Cl)c(Cl)c1 | -7.01
28 | CC(C)(C)C(=O)N1CCN(Cn2nccc2-c2cccnc2)CC1 | 53
29 | N#Cc1c(-c2ccccc2)csc1N | 30.76
30 | Cc1noc(CN(C)CC(c2cccs2)N2CCOCC2)n1 (centres undefined) | 28.88
31 | Cc1oc(-c2ccsc2)nc1CN1CCCC(c2ccnn2C)C1 (centres undefined) | 13.88
32 | COc1ccnc(CN2CCC=C(C(C)NC(C)=O)C2)c1OC (centres undefined) | 21.97
33 | CCN(C(C)c1cccc(O)c1)S(=O)(=O)c1cccnc1 (centres undefined) | 52.83
34 | CS(=O)(=O)c1ccc(Cl)c(NC(=O)NCCC2=CCCCC2)c1 | 36.66
35 | NCC1(c2cccc(C(F)(F)F)c2)CCC1 | 39.97
36 | CCc1ncc2c(n1)CN(Cc1nnc(Cc3ccccc3)o1)CC2 | -11.33
37 | CCc1nc(C2CCCN2CCn2cncn2)no1 (centres undefined) | 58.49
38 | O=C1NCCN1C1CCN(Cc2nc(-c3ccc(F)cc3)no2)CC1 | 21.39
39 | Fc1ccc(CN2CCc3ncnc(C4CC4)c3CC2)cc1 | -12.06
40 | Cc1cnn(CC2CCCCN2C(=O)c2ccc3[nH]nnc3c2)c1 (centres undefined) | 39.32
41 | CCCC(=O)NCc1cc(Br)c(OC)c(OC)c1 | 0.63
42 | OCCC[C@@H]1CN(c2ncc(Cl)cc2Cl)CC[C@@H]1N1CCOCC1 | -69.21
43 | Cc1nnc(CN2C[C@H](NC(=O)C3CCOCC3)[C@@H](C(C)C)C2)s1 | -29.43
44 | O=C(C1CCCC1)N1CCC2(CC1)OCCO2 | -29.58

Row | SMILES | INHIBITION [%]
45 | CCS(=O)(=O)N1CCN(C)c2ncccc2C1 | 4.07
46 | CCc1cccc(OC2CN(C(=O)[C@@H](N)[C@@H](C)O)C2)c1 | 18.28
47 | O=C(CSc1ccc(F)cc1F)NS(=O)(=O)c1ccc2c(c1)OCCO2 | 27.47
48 | CN1CCN(S(=O)(=O)C2CC2)Cc2cccnc21 | -5.9
49 | CCNc1ncc(C(=O)NCc2cccc(OC(F)(F)F)c2)cn1 | -15.83
50 | Cn1cc(CN2CCCC(CCc3ccc(F)c(F)c3)C2)cn1 (centres undefined) | 64.2
51 | CCN(CCO)C(=O)C1CCC(=O)N(Cc2cccc(OC)c2)C1 (centres undefined) | 53.61
52 | COc1no[n+]([O-])c1-c1ccccc1 | 32.19
53 | Cc1cnccc1N1CCN(C(=O)C2CC3(CCNCC3)CN2)CC1 (centres undefined) | -28.32
54 | CCN1CC(CN(C)c2cc(C)nc(N)n2)Oc2ccccc21 (centres undefined) | -10.39
55 | CN(C)CCn1c2c(ccc1=O)CCN(Cc1cnn(C)c1)CC2 | 19.16
56 | Cc1cccc(N2CC(c3nnc(N)s3)CC2=O)c1 (centres undefined) | 52.23
57 | Cn1ncc2c(NC3CN4CCC3CC4)nc(-c3ccncc3)nc21 (centres undefined) | 10.1
58 | COc1ccc(F)cc1C(=O)N1CC(c2ccncc2)C1 | -26.81
59 | CCOc1cc(C)ccc1NC(=O)N(C)Cc1cnn(C)c1 | 17.39
60 | OC[C@H]1CN(Cc2c(Cl)cncc2Cl)C[C@H]1CN1CCCC1 | 72.91
61 | CNc1nc(C(=O)N2CCn3nc(C(=O)OC)cc3C2)cs1 | -0.15
62 | CCc1n[nH]c(C2CN(C(=O)CCn3ccccc3=O)CCO2)n1 (centres undefined) | -27.5
63 | O=C(NCCOc1ccc(Cl)cn1)Nc1ccccn1 | -65.52
64 | O=S(=O)(Cc1ccccc1)c1nnc(N2CCCC2)s1 | 44.37
65 | Cc1oc(-c2ccsc2)nc1CN1CC[C@@H]2CCCC[C@H]2C1 | 54.49
66 | Cc1cccc(CS(=O)(=O)c2nnc(N3CCOCC3)s2)c1 | 22.34

Row | SMILES | INHIBITION [%]
67 | O=C1CCCN1Cc1nnn2c1CN(c1ncccn1)CCC2 | 1.48
68 | CS(=O)(=O)N1C[C@H]2CC[C@@H](C1)N(C(=O)CCc1n[nH]c3c1CCCC3)C2 | -4.58
69 | COc1cc(N2C[C@H]3CN(Cc4ccccn4)C[C@H]3C2)ncn1 | -37.2
70 | CCN(C)C(=O)c1cc(-c2ccn(C(C)C)n2)n2ccccc12 | -8.84
71 | CC(=O)N(Cc1ncc(C)o1)C1CCN(Cc2ccncc2Cl)C1 (centres undefined) | 53.72
72 | COCc1cnc2n1CCN(C(=O)C1=CCCCC1)C2C (centres undefined) | 11.55
73 | COc1ccc(CNc2c(C)nn(C(C)C)c2C)cc1OC | -4.19
74 | CNC(=O)[C@@H]1C[C@@H](n2cc(-c3ccc(CN4CC=CC4)cc3)nn2)CN1 | -21.75
75 | NC(=O)N1CC2(CCNCC2)c2cc(Cl)ccc21 | 6.12
76 | CN(C)CCNc1cc(-c2ncccc2Cl)c2cc[nH]c2n1 | 10.22
77 | CCn1nc(C)c(S(=O)(=O)Nc2cccc(C(=O)O)c2C)c1C | -4.15
78 | CN(C)c1ncccc1NC(=O)COC1CCCC1 | 35.13
79 | CCCc1nn(C2CCCN(C(C)C)C2=O)c(=O)o1 (centres undefined) | 58.69
80 | O=c1c2c[nH]c(N3CCCCC3)nc-2cn1-c1ccc2c(c1)OCO2 | 33.2
81 | COc1ccc2c(c1)c(C(=O)Nc1nnn[nH]1)cn2C(C)C | -2.44
82 | COc1c(C2CCCN2C(=O)c2csc(C3CC3)n2)c(C)nn1C (centres undefined) | 15.13
83 | O=C1CC2(CCN(S(=O)(=O)C3CC3)C2)CN1c1cncnc1 (centres undefined) | 34.34
84 | CCNC(=O)[C@@H]1C[C@H](NC(=O)Cn2ccnc2)CN1Cc1ccsc1 | -35.46
85 | CC(C)c1nnc2n1CCN(Cc1nc3c(F)cccc3[nH]1)C2 | 45.4
86 | Cc1ccc2cccc(Oc3nc(C)c(C(=O)O)s3)c2n1 | 27.11
87 | CN(C)CC1CN(C(=O)CCc2ccccc2)Cc2nccn2C1 (centres undefined) | -43.66
88 | CC(=O)NC(C)C1=CCCN(Cc2ccc(C(=O)O)cc2)C1 (centres undefined) | 43.44

Row | SMILES | INHIBITION [%]
89 | CCCSc1ccccc1NC(=O)N1CCN(C(=O)c2ccc[nH]2)CC1 | 65.76
90 | NCC1(c2cccc(C(F)(F)F)c2)CC1 | 74.11
91 | CC(Cn1cncn1)NC(=O)NCC(C)(C)Cc1ccccc1 (centres undefined) | 46.98
92 | CC(C)Cc1nc(CS(=O)(=O)c2ccccc2)no1 | -5.66
93 | Cc1cc(C(=O)Nc2n[nH]c(C3CC3)n2)c2c(C)noc2n1 | -54.55
94 | CC(=O)c1cc(C(=O)NC2(c3ccc(Br)cc3)CC2)n(C)c1 | 63.4
95 | CC(C)c1nc(C2CCCN(C(=O)c3ccc4[nH]cnc4c3)C2)no1 (centres undefined) | 33.91
96 | O=S(=O)(Cc1ccccc1)c1nnc(N2CCOCC2)s1 | 52.08
97 | O=C1OCCN1Cc1ncnn1Cc1c(F)cccc1Cl | 59.94
98 | CCn1ncc2c1NC(=O)C(C#N)C21CCCC1 (centres undefined) | -12.09
99 | c1cc(CN2CCc3ncc(CN4CCCCC4)n3CC2)cs1 | 33.47
100 | c1ccc(CO[C@@H]2CC[C@H]3[C@H]2OCCN3Cc2ccsc2)nc1 | 22.62
101 | COc1ccc(-c2nccnc2C2CCN(C(C)=O)CC2)cc1 | -30.31
102 | CC(C)c1cc(CN(C)C(=O)CN2CCCCC2=O)no1 | -11.61
103 | Cc1cc(C(=O)N2CCN(Cc3ccsc3)CC2)c(C)n1C1CC1 | 53.58
104 | COCCNC(=O)[C@H]1C[C@@H]2CCN(CCc3ccccc3)C[C@H]2O1 | -56.44
105 | O=C(Nc1cccnc1)[C@H]1C[C@H]2CN(Cc3ccc(F)cc3)C[C@@H]1O2 | 6.35
106 | O=C1CC2(CCN(Cc3cccnc3)C2)CN1c1cccc(F)c1 (centres undefined) | 38.49
107 | O=C(COc1cccnc1)NCc1nncn1C1CCCCC1 | 57.75
108 | CN(C)C(=O)N1CCN(CCn2nc3ccccn3c2=O)CC1 | 50.32
109 | O=C(Cc1cnc(-c2c(Cl)cccc2Cl)s1)N1CCOCC1 | 56.75
